# Experimental data reported in PubChem BioAssay AID1159580 (chemical genetic matrix, 2015).
# Several values for one entry are separate records, joined by “and”; a condition that tells them apart may be missing. Equal values may be shown once. Hit rate of the full screen: of about 5,500 compounds, about 2,000 (36%) were called active. Another 18% or so got no clear call; they are omitted. Cut-off read from the data, not from the text of the source: active = normalized growth mostly below about 0.91 (no sharp cut-off); inconclusive = no clear call, values can overlap the other calls; inactive = mostly above about 0.92. Some of the results follow. A structure can be active in one record and inactive in another.
# Experiment: chemical genetic growth profiling, strain panel (AID 1159580);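 note: tested at 20 µM; growth read once vehicle control cultures reached saturation at 30 °C; 1 = growth at the plate median or of vehicle wells; lower values mean less growth of the strain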
# Conditions: growth OD
structure (smiles),measurement,setting,value
CC[N+](C)(C)c1cccc(O)c1,normalized growth,"S. cerevisiae deletion strains, locus YJR075W, strain HOC1, stronger effect = lower value",0.985 (inactive) and 1.04 (inactive)
same,normalized growth,"S. cerevisiae deletion strains, locus YKL009W, strain mrt4, stronger effect = lower value",1 (inactive)
same,normalized growth,"S. cerevisiae deletion strains, locus YKL068W, stronger effect = lower value",0.985 (inactive)
same,normalized growth,"S. cerevisiae deletion strains, locus YKL085W, strain MDH1 (second series), stronger effect = lower value",1 (inactive)
same,normalized growth,"S. cerevisiae deletion strains, locus YKL085W, strain MDH1, stronger effect = lower value",1 (inactive)
same,normalized growth,"S. cerevisiae deletion strains, locus YKL160W, strain elf1, stronger effect = lower value",1.06 (inactive)
same,normalized growth,"S. cerevisiae deletion strains, locus YKL190W, strain CNB1, stronger effect = lower value",1.01 (inactive)
same,normalized growth,"S. cerevisiae deletion strains, locus YKR001C, strain vps1, stronger effect = lower value",0.97 (inactive)
same,normalized growth,"S. cerevisiae deletion strains, locus YKR026C, strain gcn3, stronger effect = lower value",1 (inactive)
same,normalized growth,"S. cerevisiae deletion strains, locus YKR091W, strain srl3, stronger effect = lower value",1.01 (inactive)
same,normalized growth,"S. cerevisiae deletion strains, locus YLL001W, strain dnm1, stronger effect = lower value",1.06 (inactive)
same,normalized growth,"S. cerevisiae deletion strains, locus YLL026W, stronger effect = lower value",1 (inactive)
same,normalized growth,"S. cerevisiae deletion strains, locus YLL041C, strain sdh2, stronger effect = lower value",1.01 (inactive)
same,normalized growth,"S. cerevisiae deletion strains, locus YLR027C, strain aat2, stronger effect = lower value",1.02 (inactive)
same,normalized growth,"S. cerevisiae deletion strains, locus YLR039C, strain RIC1, stronger effect = lower value",0.993 (inactive)
same,normalized growth,"S. cerevisiae deletion strains, locus YLR058C, strain SHM2, stronger effect = lower value",0.982 (inactive)
same,normalized growth,"S. cerevisiae deletion strains, locus YLR102C, strain apc9, stronger effect = lower value",0.977 (inactive)
same,normalized growth,"S. cerevisiae deletion strains, locus YLR113W, strain HOG1, stronger effect = lower value",0.996 (inactive)
same,normalized growth,"S. cerevisiae deletion strains, locus YLR221C, strain rsa3, stronger effect = lower value",1.03 (inactive)
same,normalized growth,"S. cerevisiae deletion strains, locus YLR258W, strain gsy2, stronger effect = lower value",1.01 (inactive)
same,normalized growth,"S. cerevisiae deletion strains, locus YLR262C, strain YPT6 (second series), stronger effect = lower value",1.05 (inactive)
same,normalized growth,"S. cerevisiae deletion strains, locus YLR262C, strain YPT6, stronger effect = lower value",1 (inactive)
same,normalized growth,"S. cerevisiae deletion strains, locus YLR268W, strain sec22, stronger effect = lower value",0.917 (inactive)
same,normalized growth,"S. cerevisiae deletion strains, locus YLR320W, strain mms22, stronger effect = lower value",1.06 (inactive)
same,normalized growth,"S. cerevisiae deletion strains, locus YLR330W, strain CHS5, stronger effect = lower value",0.992 (inactive)
same,normalized growth,"S. cerevisiae deletion strains, locus YLR342W, strain FKS1 (second series), stronger effect = lower value",1.04 (inactive)
same,normalized growth,"S. cerevisiae deletion strains, locus YLR342W, strain FKS1, stronger effect = lower value",1.02 (inactive)
same,normalized growth,"S. cerevisiae deletion strains, locus YLR357W, strain rsc2, stronger effect = lower value",1.01 (inactive)
same,normalized growth,"S. cerevisiae deletion strains, locus YLR370C, strain arc18, stronger effect = lower value",1.01 (inactive)
same,normalized growth,"S. cerevisiae deletion strains, locus YLR371W, strain rom2, stronger effect = lower value",0.969 (inactive)
same,normalized growth,"S. cerevisiae deletion strains, locus YLR384C, strain iki3, stronger effect = lower value",0.996 (inactive)
same,normalized growth,"S. cerevisiae deletion strains, locus YLR418C, strain cdc73, stronger effect = lower value",0.954 (inactive)
same,normalized growth,"S. cerevisiae deletion strains, locus YML016C, strain PPZ1, stronger effect = lower value",0.992 (inactive)
same,normalized growth,"S. cerevisiae deletion strains, locus YML032C, strain rad52, stronger effect = lower value",0.954 (inactive)
same,normalized growth,"S. cerevisiae deletion strains, locus YML120C, strain ndi1, stronger effect = lower value",1.04 (inactive)
same,normalized growth,"S. cerevisiae deletion strains, locus YML124C, strain tub3, stronger effect = lower value",0.984 (inactive)
same,normalized growth,"S. cerevisiae deletion strains, locus YMR058W, strain fet3, stronger effect = lower value",1.02 (inactive)
same,normalized growth,"S. cerevisiae deletion strains, locus YMR078C, strain ctf18, stronger effect = lower value",0.96 (inactive)
same,normalized growth,"S. cerevisiae deletion strains, locus YMR125W, strain sto1, stronger effect = lower value",1.05 (inactive)
same,normalized growth,"S. cerevisiae deletion strains, locus YMR129W, stronger effect = lower value",1.01 (inactive)
same,normalized growth,"S. cerevisiae deletion strains, locus YMR205C, strain PFK2, stronger effect = lower value",1.04 (inactive)
same,normalized growth,"S. cerevisiae deletion strains, locus YMR223W, strain ubp8, stronger effect = lower value",0.996 (inactive)
same,normalized growth,"S. cerevisiae deletion strains, locus YMR231W, strain pep5, stronger effect = lower value",1 (inactive)
same,normalized growth,"S. cerevisiae deletion strains, locus YMR263W, strain SAP30, stronger effect = lower value",0.993 (inactive)
same,normalized growth,"S. cerevisiae deletion strains, locus YMR307W, strain GAS1, stronger effect = lower value",0.956 (inactive) and 1.04 (inactive)
same,normalized growth,"S. cerevisiae deletion strains, locus YNL067W, strain RPL9B, stronger effect = lower value",0.975 (inactive)
same,normalized growth,"S. cerevisiae deletion strains, locus YNL071W, strain lat1, stronger effect = lower value",1.02 (inactive)
same,normalized growth,"S. cerevisiae deletion strains, locus YNL128W, strain TEP1, stronger effect = lower value",0.991 (inactive)
same,normalized growth,"S. cerevisiae deletion strains, locus YNL153C, strain GIM3, stronger effect = lower value",0.982 (inactive)
same,normalized growth,"S. cerevisiae deletion strains, locus YNL175C, strain NOP13, stronger effect = lower value",0.999 (inactive)
same,normalized growth,"S. cerevisiae deletion strains, locus YNL183C, strain NPR1, stronger effect = lower value",0.95 (inactive)
same,normalized growth,"S. cerevisiae deletion strains, locus YNL197C, strain WHI3, stronger effect = lower value",1 (inactive)
same,normalized growth,"S. cerevisiae deletion strains, locus YNL209W, strain ssb2, stronger effect = lower value",1.01 (inactive)
same,normalized growth,"S. cerevisiae deletion strains, locus YNL224C, strain SQS1, stronger effect = lower value",1.02 (inactive)
same,normalized growth,"S. cerevisiae deletion strains, locus YNL233W, strain BNI4, stronger effect = lower value",0.979 (inactive)
same,normalized growth,"S. cerevisiae deletion strains, locus YNL248C, strain rpa49, stronger effect = lower value",1.07 (inactive)
same,normalized growth,"S. cerevisiae deletion strains, locus YNL250W, strain rad50, stronger effect = lower value",0.982 (inactive)
same,normalized growth,"S. cerevisiae deletion strains, locus YNL271C, strain bni1, stronger effect = lower value",0.977 (inactive)
same,normalized growth,"S. cerevisiae deletion strains, locus YNL298W, strain CLA4, stronger effect = lower value",0.979 (inactive)
same,normalized growth,"S. cerevisiae deletion strains, locus YNL307C, strain MCK1, stronger effect = lower value",0.973 (inactive)
same,normalized growth,"S. cerevisiae deletion strains, locus YNL322C, strain KRE1 (second series), stronger effect = lower value",1.02 (inactive)
same,normalized growth,"S. cerevisiae deletion strains, locus YNL322C, strain KRE1, stronger effect = lower value",0.993 (inactive)
same,normalized growth,"S. cerevisiae deletion strains, locus YNR049C, strain mso1, stronger effect = lower value",1.01 (inactive)
same,normalized growth,"S. cerevisiae deletion strains, locus YNR052C, strain pop2, stronger effect = lower value",0.984 (inactive)
same,normalized growth,"S. cerevisiae deletion strains, locus YOL006C, strain TOP1, stronger effect = lower value",0.948 (inactive)
same,normalized growth,"S. cerevisiae deletion strains, locus YOL012C, strain htz1",0.664 (inactive)
same,normalized growth,"S. cerevisiae deletion strains, locus YOL147C, strain pex11, stronger effect = lower value",0.982 (inactive)
same,normalized growth,"S. cerevisiae deletion strains, locus YOR001W, strain rrp6, stronger effect = lower value",0.951 (inactive)
same,normalized growth,"S. cerevisiae deletion strains, locus YOR061W, strain CKA2, stronger effect = lower value",0.989 (inactive)
same,normalized growth,"S. cerevisiae deletion strains, locus YOR069W, strain VPS5, stronger effect = lower value",0.986 (inactive)
same,normalized growth,"S. cerevisiae deletion strains, locus YOR070C, strain gyp1, stronger effect = lower value",1 (inactive)
same,normalized growth,"S. cerevisiae deletion strains, locus YOR080W, strain dia2, stronger effect = lower value",1 (inactive)
same,normalized growth,"S. cerevisiae deletion strains, locus YOR083W, strain WHI5 (second series), stronger effect = lower value",0.991 (inactive)
same,normalized growth,"S. cerevisiae deletion strains, locus YOR083W, strain WHI5, stronger effect = lower value",1.05 (inactive)
same,normalized growth,"S. cerevisiae deletion strains, locus YOR106W, strain vam3, stronger effect = lower value",1.05 (inactive)
same,normalized growth,"S. cerevisiae deletion strains, locus YOR136W, strain idh2, stronger effect = lower value",0.986 (inactive)
same,normalized growth,"S. cerevisiae deletion strains, locus YOR144C, strain elg1, stronger effect = lower value",0.979 (inactive)
same,normalized growth,"S. cerevisiae deletion strains, locus YOR184W, strain ser1, stronger effect = lower value",0.955 (inactive)
same,normalized growth,"S. cerevisiae deletion strains, locus YOR231W, strain MKK1, stronger effect = lower value",0.997 (inactive)
same,normalized growth,"S. cerevisiae deletion strains, locus YOR265W, strain rbl2, stronger effect = lower value",1.01 (inactive)
same,normalized growth,"S. cerevisiae deletion strains, locus YOR270C, strain vph1, stronger effect = lower value",1.07 (inactive)
same,normalized growth,"S. cerevisiae deletion strains, locus YOR290C, strain snf2, stronger effect = lower value",1.04 (inactive)
same,normalized growth,"S. cerevisiae deletion strains, locus YOR316C, strain cot1, stronger effect = lower value",0.975 (inactive)
same,normalized growth,"S. cerevisiae deletion strains, locus YPL051W, strain arl3, stronger effect = lower value",1.04 (inactive)
same,normalized growth,"S. cerevisiae deletion strains, locus YPL055C, strain LGE1, stronger effect = lower value",1.01 (inactive) and 1.17 [resistant] (active)
same,normalized growth,"S. cerevisiae deletion strains, locus YPL078C, strain atp4, stronger effect = lower value",1.06 (inactive)
same,normalized growth,"S. cerevisiae deletion strains, locus YPL106C, strain sse1, stronger effect = lower value",1.02 (inactive)
same,normalized growth,"S. cerevisiae deletion strains, locus YPL240C, strain hsp82, stronger effect = lower value",1.01 (inactive)
same,normalized growth,"S. cerevisiae deletion strains, locus YPL241C, strain CIN2, stronger effect = lower value",1 (inactive) and 1.01 (inactive)
same,normalized growth,"S. cerevisiae deletion strains, locus YPL256C, strain CLN2, stronger effect = lower value",0.981 (inactive)
same,normalized growth,"S. cerevisiae deletion strains, locus YPR119W, strain clb2, stronger effect = lower value",0.992 (inactive)
same,normalized growth,"S. cerevisiae deletion strains, locus YPR141C, strain kar3, stronger effect = lower value",0.96 (inactive)
same,normalized growth,"S. cerevisiae deletion strains, locus YPR163C, strain tif3, stronger effect = lower value",0.97 (inactive)
same,normalized growth,"S. cerevisiae deletion strains, locus YPR167C, strain met16, stronger effect = lower value",0.979 (inactive)
same,normalized growth,"S. cerevisiae deletion strains, strain wtn01, stronger effect = lower value",0.937 (inactive)
same,normalized growth,"S. cerevisiae strains, strain wild type, stronger effect = lower value",0.996 (inactive)
